In PubChem BioAssay AID2283260 (EPA ToxCast) one finds outcome and AC50 data, which are given here for 14 molecules.

The structures appear in SMILES notation. Inconclusive results are not listed. The source made the active and inactive calls. Rule for the calls: active = hit-call score of the fitted dose curve at least 0.9, where 1 is the maximum; inconclusive = response in the unintended direction; inactive = score below 0.9.

The target in this assay is human Complement Component 5, Anaphylatoxin Receptor (C5a), C5AR1 (gene 728) (UniProt P21730). As to the kind of experiment: NVS_GPCR_hC5a: NovaScreen (NVS) G Protein-Coupled Receptor Assay for human Complement Component 5, Anaphylatoxin Receptor (C5a). Here is the method: NVS_GPCR_hC5a is a biochemical, single-readout assay that uses extracted gene-proteins from U937 in a cell-free assay. Measurements were taken 2 hours after chemical dosing in a 96-well plate.NVS_GPCR_hC5a is one of one assay component(s) measured or calculated from the NVS_GPCR_hC5a assay. It is designed to make measurements of radioligand binding, a form of binding reporter, as detected with scintillation counting signals by Filter-based radiodetection technology.Data from the assay component NVS_GPCR_hC5a was analyzed into 1 assay endpoint. This assay endpoint, NVS_GPCR_hC5a, was analyzed in the positive analysis fitting direction relative to DMSO as the negative control and baseline of activity. Using a type of binding reporter, loss-of-signal activity can be used to understand changes in the binding as they relate to the gene C5AR1. Furthermore, this assay endpoint can be referred to as a primary readout, because the performed assay has only produced 1 assay endpoint. To generalize the intended target to other relatable targets, this assay endpoint is annotated to the gpcr intended target family, where the subfamily is rhodopsin-like receptor.
Sequence of human Complement Component 5, Anaphylatoxin Receptor (C5a), C5AR1 (gene 728) (P21730 whole entry, looked up): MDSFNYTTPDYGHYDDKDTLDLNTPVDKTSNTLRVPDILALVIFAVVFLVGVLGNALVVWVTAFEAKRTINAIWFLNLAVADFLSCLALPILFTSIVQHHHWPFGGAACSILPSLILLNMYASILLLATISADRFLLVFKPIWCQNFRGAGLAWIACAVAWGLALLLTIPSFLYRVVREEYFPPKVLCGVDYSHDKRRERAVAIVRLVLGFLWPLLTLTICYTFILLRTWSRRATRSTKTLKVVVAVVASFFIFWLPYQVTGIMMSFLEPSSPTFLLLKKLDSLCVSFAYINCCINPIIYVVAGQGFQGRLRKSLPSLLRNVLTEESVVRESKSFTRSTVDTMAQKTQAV
Binding assays used specific radioligands (tritiated, iodinated) with non-radioactive competitive displacement ligands in agonist or antagonist protocols (as indicated) and various reference compounds and inhibitors to titrate specific binding to receptors and transporters. Most enzyme assays (CYPs, kinases, phosphatases, proteases, HDACs) used recombinant protein and specific substrates (fluorescence mostly, some colorimetric and radioactive) and inhibitors, followed by a biochemical separation of substrate and product. All assays for the biochemical HTS were initially run in duplicate at a single concentration (10 uM for CYP450 assays and 25 uM for all others). Assay-chemical combinations meeting a pre-defined threshold (e.g., 30% inhibition and other criteria defined below) were then run in singleton concentration-response format with maximum concentration of 20 uM for CYPs and 50 uM for all others. Each assay was run with positive and negative controls, and concurrent controls on every plate. The follow-up (secondary) screen tested active chemical-pairs in concentration series, as well as a few additional assays not tested in the primary screen, some selected negative inactives, and several cases re-run in the concentration series for confirmatory purposes.
Regarding `C#CCOS(=O)OC1CCCCC1Oc1ccc(C(C)(C)C)cc1` (centres undefined), the call was inactive.

In the case of `C=CCc1cc(S(=O)(=O)c2ccc(O)c(CC=C)c2)ccc1O`, the call was inactive.

As usually defined, the AC50 is the midpoint of the concentration-response curve, whichever way the signal moves. Regarding `CCCCCCCCCC[N+](C)(C)CCCCCCCCCC`, the AC50 was 42.3 µM (active).

On to `CCOC(=O)NCCOc1ccc(Oc2ccccc2)cc1`, for which the call was inactive.

In the case of `Oc1ccc(C(c2ccc(O)cc2)C(Cl)(Cl)Cl)cc1`, the molecule was classed as inactive.

As for `COc1ccc(C(c2ccc(OC)cc2)C(Cl)(Cl)Cl)cc1`, the call was inactive.

Consider `COC(=O)c1c(C(F)F)nc(C(F)(F)F)c(C2=NCCS2)c1CC(C)C`, for which the molecule was called inactive.

Consider `CCC(C)(C)C(=O)OC1=C(c2ccc(Cl)cc2Cl)C(=O)OC12CCCCC2`, for which the call was inactive.

With `[Cl-].[Cl-].[Hg+2]`, the AC50 is 25 µM (active).

For `CCCCCCCCCC`, the call was inactive.

Regarding `CCC[CH2][Sn]([Cl])([CH2]CCC)[CH2]CCC`, the molecule was called inactive.

Take `COc1cc(OC)nc(NC(=O)NS(=O)(=O)c2ncccc2OCC(F)(F)F)n1`: the molecule was called inactive.

`CCOC(=O)O[C@H](C)OC(=O)c1ccc2c(c1)cc(C(=O)NC1CCN(C(C)C)CC1)n2Cc1cc(-c2ccc(Cl)s2)on1`: the AC50 is 39.6 µM (active).

As for `CC1(C)C(C=C(Cl)Cl)C1C(=O)OC(C#N)c1cccc(Oc2ccccc2)c1` (centres undefined), the molecule was called inactive.
